Laboratory results: PubChem BioAssay (NCI)
The panel holds about 83,000 compounds, 20% with a hit somewhere; the sample as a whole holds those more often.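 Step 1: grow cells in 96-well plates. Step 2: add test compound at a single concentration. Step 3: incubate 48 h. Step 4: record percent growth.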 Unmarked numbers belong to inactive results. Activity calls are given as the source filed them. How the source made its calls: active means growth percent below 10; inactive means the rest.

Assays:
Test in all cases: NCI-60 one-dose screen, 48 h (100 = growth as untreated, 0 = no growth, -100 = all killed)
Conditions in all cases: 10 µM unless noted
NCI-H23 lung = test system: NCI-H23 lung
NCI-H226 lung = test system: NCI-H226 lung
NCI-H322M lung = test system: NCI-H322M lung
HOP-62 NSCLC = test system: HOP-62 NSCLC
NCI-H460 lung = test system: NCI-H460 lung
HOP-92 NSCLC = test system: HOP-92 NSCLC
NCI-H522 lung = test system: NCI-H522 lung
A549/ATCC NSCLC = test system: A549/ATCC NSCLC
786-0 renal = test system: 786-0 renal
COLO 205 colon = test system: COLO 205 colon
DU-145 prostate = test system: DU-145 prostate
K-562 leukemia = test system: K-562 leukemia
MALME-3M melanoma = test system: MALME-3M melanoma
MDA-MB-231 breast = test system: MDA-MB-231 breast
RXF 393 renal = test system: RXF 393 renal
SF-268 CNS = test system: SF-268 CNS
SF-295 CNS = test system: SF-295 CNS
SF-539 CNS = test system: SF-539 CNS
UACC-257 melanoma = test system: UACC-257 melanoma
M14 melanoma = test system: M14 melanoma

Row | Compound | growth (NCI-H23 lung) | growth (NCI-H226 lung) | growth (NCI-H322M lung) | growth (HOP-62 NSCLC) | growth (NCI-H460 lung) | growth (HOP-92 NSCLC) | growth (NCI-H522 lung) | growth (A549/ATCC NSCLC) | growth (786-0 renal) | growth (COLO 205 colon) | growth (DU-145 prostate) | growth (K-562 leukemia) | growth (MALME-3M melanoma) | growth (MDA-MB-231 breast) [%] | growth (RXF 393 renal) | growth (SF-268 CNS) | growth (SF-295 CNS) | growth (SF-539 CNS) | growth (UACC-257 melanoma) | growth (M14 melanoma)
1 | O=C1c2cc3c(cc2-c2c1c1ccc(F)cc1c(=O)n2C[C@H](O)[C@@H](O)[C@H](O)CO)OCO3 | -31.9% (active) | -17.4% (active) | 13% | -7.29% (active) | 3.2% (active) | 6.56% (active) | -22.1% (active) | -33.7% (active) | 4.19% (active) | -31.1% (active) | 2.47% (active) | 9.69% (active) | -54.6% (active) | 11.1 | -47.1% (active) | 11.2% | -0.994% (active) | -44.6% (active) | -44.3% (active) | -14% (active)
2 | COc1ccc(-c2n[nH]nc2-c2csc3ccccc23)cc1OC | 35% | 67.2% | 51.7% | 25.2% | 15.7% | 41.6% | 7.11% (active) | 31.9% | 30.7% | 34.7% | 41.5% | 9.48% (active) | 56.9% | 35.6 | 23.5% | 30.2% | 25.9% | -2.39% (active) | 40.1% | 7.35% (active)
3 | COc1cc(C2CC(=O)c3ccccc3N2)cc(OC)c1OC (stereo not given) | 95.7% | 82.6% | 102% | 97.6% | 101% | 92.2% | 54% | 84.6% | 102% | 113% | 117% | 97.6% | 93.7% | 86.9 | 102% | 104% | 91.7% | 102% | 87.1% | 103%
4 | CCOc1cc2ncc(C#N)c(Nc3ccc(OCc4cccc(F)c4)c(Cl)c3)c2cc1NC(=O)CC1CCSS1 (stereo not given) | 47.4% | 56.1% | 6.49% (active) | 14.9% | -56.6% (active) | 66.7% | 58.2% | -69.7% (active) | 88.5% | 32.2% | -24.9% (active) | 10.5% | 56.5% | 14.5 | 50.2% | -22.3% (active) | 91.3% | 49.9% | 64.8% | -68.5% (active)
5 | CC(=O)Nc1ccc(S(=O)(=O)Nc2cccc(-c3nc(-c4ccc(NC(=O)c5cccnc5)cc4Cl)no3)c2)cc1 | 42.1% | 57.9% | 41.6% | 34.9% | 18% | 32.1% | 11.2% | 44.2% | 41.7% | 21.7% | 54.6% | 18.9% | 59.7% | 47.5 | 76.5% | 48.2% | 42.2% | 7.87% (active) | 35% | 27.1%
6 | O=C1C=C(OCC=C(Cl)Cl)C(=O)c2ccccc21 | 57.4% | 97.3% | 101% | 87.2% | 99.9% | 73.7% | 51.8% | 91.3% | 94.9% | 137% | 77.4% | 80% | 80.9% | 84.7 | 86.6% | 94.4% | 92.8% | 93.2% | 76.4% | 83.3%
7 | CC(=O)NCC1c2c(n(C)c3c(Cl)c(Cl)ccc23)C(=O)NC1(C)C (stereo not given) | 90.3% | 97.1% | 91.9% | 88.2% | 96.6% | 90.6% | 92.8% | 94.4% | 100% | 113% | 108% | 79.5% | 108% | 112 | 90.5% | 108% | 89.5% | 94.5% | 103% | 94.2%
8 | O=C1NC(=Nc2ccc(O)cc2)S/C1=C\c1cccc(Cl)c1 | 88.2% | 102% | 83.7% | 76.1% | 86.3% | 72.5% | 76.3% | 54.9% | 67.1% | 102% | 84.5% | 21.9% | 88.7% | 96.2 | 75.1% | 74.1% | 69.1% | 68.6% | 95.9% | 56.7%
